# Source: the supplement of paper PMC5940239
# System: Madurella mycetomatis MM55
# Assay: percent growth relative to solvent control; higher = less inhibition, active = 20 or less
# Settings: 100 µM; 7 days
row,Structure (SMILES),percent growth
1,O=C(Nc1ccc(F)c(-c2nc3cc(-c4ccccc4)cnc3[nH]2)c1)N1CCCC1,95.8% (inactive)
2,COC(=O)c1cccc2oc(-c3cccc(OC)c3NC(=O)c3cc(-c4ccccc4)on3)nc12,123% (inactive)
3,COc1cccc(OC)c1C(=O)Nc1ccc(Cl)c(-c2nc3ccccc3s2)c1,78.4% (inactive)
4,CCOC(=O)c1noc(N)c1-c1ccccc1,87.2% (inactive)
5,CC1CCCCN1C(=O)NCCc1coc(-c2ccc(F)cc2)n1 (stereo not drawn),70% (inactive)
6,O=S(=O)(c1ccc(Cl)cc1)N1CCN(C(=S)NCc2ccco2)CC1,151% (inactive)
7,NCC(=O)N1CCn2c(nc(-c3ccccc3)c2Nc2ccc3c(c2)OCO3)C1,157% (inactive)
8,O=C(Cn1ccnc1[N+](=O)[O-])NCc1ccccc1,129% (inactive)
9,CC(C)c1ncc(-c2ccncc2)c([C@H]2CC[C@H](CNC(=O)c3cccnc3)CC2)n1,114% (inactive)
10,O=C(NCc1nnc2n1CCCCC2)c1ccc(-c2ccc(F)cc2)o1,87.7% (inactive)
11,COC(=O)c1ccc(F)cc1NS(=O)(=O)c1cccc(-c2cnn(Cc3ccccc3)c2)c1,118% (inactive)
12,CC(C)(C)n1nc(Cc2cccc3ccccc23)c2c(N)ncnc21,69.6% (inactive)
13,CC(C)(C)c1cc(C(=O)Nc2cccnc2)cc(C(=O)Nc2cccnc2)c1,153% (inactive)
14,CO[C@@H](C(=O)N1Cc2[nH]nc(NC(=O)c3ccc(N4CCN(C)CC4)cc3)c2C1)c1ccccc1,157% (inactive)
15,FC(F)(F)c1nnc2ccc(Cl)nn12,116% (inactive)
16,COc1cccc(CC(=O)N2CCC(n3c(C)nc4ccc(F)cc43)CC2)c1,118% (inactive)
17,Cc1ccc2[nH]c3c(NCCN(C)C)ncnc3c2c1,94.1% (inactive)
18,COc1ccc(C2(C(=O)Nc3ccc(Br)cc3)CCCC2)cc1,56.2% (inactive)
19,Cn1ccnc1CNCCS(=O)(=O)c1cccc(Nc2ccc(-c3cccc(F)c3)cn2)c1,65.7% (inactive)

row,Structure (SMILES),percent growth
1,O=C(C(Cc1c[nH]c2ccccc12)NS(=O)(=O)c1ccc(Cl)cc1)N1CCCCC1 (stereo not drawn),43.6% (inactive)
2,O=[N+]([O-])c1cn2c(n1)OC[C@@H](OCc1ccc(OC(F)(F)F)cc1)C2,97.3% (inactive)
3,Clc1ccc(CCNc2cc(-c3ccccc3)nc3ncnn23)cc1,108% (inactive)
4,COc1cc(-c2cc(-c3ccc(S(C)(=O)=O)cc3)cnc2N)ccc1O,11.2% (active)
5,CCC(NC(=O)c1ccccc1NC(=O)c1ccc(C)cc1)C(=O)OC (stereo not drawn),98.3% (inactive)
6,CCCCN(CCCC)c1c(C#N)cc(S(=O)(=O)Nc2ccccc2)cc1C#N,85.7% (inactive)
7,CNC(=O)c1cc(S(=O)(=O)N2CCN(c3ccccn3)CC2)cs1,143% (inactive)
8,CCOc1ccccc1NC(C)C(=O)Nc1cc(C(F)(F)F)ccc1N1CCOCC1 (stereo not drawn),76.7% (inactive)
9,COc1cccc(NC(=O)c2c(NC(=O)c3cccnc3)sc3c2CCC3)c1,50.9% (inactive)
10,CCn1cnc2c(Nc3cc(F)cc(F)c3)nc(C#N)nc21,95.2% (inactive)
11,N#Cc1ccc(-c2ccc(OCC(N)=O)cc2)cc1,96.5% (inactive)
12,COc1ccc(N(CCc2cccc(C)n2)C(C)=O)cc1,101% (inactive)
13,CCN(CC)S(=O)(=O)c1ccc(C(=O)Nc2cc(C)nn2-c2nc(C)c(C)c(=O)[nH]2)cc1,63% (inactive)
14,COc1ccc(-c2cnc3ccc(NCc4ccc(S(N)(=O)=O)cc4)nn23)cn1,86.7% (inactive)
15,CC1(C)Cc2c(c(N3CCOCC3)nc3snc(Br)c23)CO1,78.9% (inactive)
16,O=C(NC1CCCCC1)N1CCN(Cc2ccc3c(c2)OCO3)CC1,74.6% (inactive)
17,O=C(NCCN1CCCC1)c1cc(NCCN2CCOCC2)nc2ccc(Cl)cc12,85.5% (inactive)
18,O=C1[C@@H](Oc2ccccc2)[C@@H](c2ccc(Cl)cc2)N1CCn1cnc2c(NCc3ccccc3)ncnc21,98.5% (inactive)
19,C[C@H]1COc2c(N3CCN(C)CC3)c(F)cc3c(=O)c(C(=O)O)cn1c23,89.5% (inactive)
